Most compounds without a hit are left out; they make up all but 3.8% or so of the library.
KCNH2 WT inh – qHTS for Inhibitors of KCHN2 3.1: Wildtype qHTS | Voltage-gated inwardly rectifying potassium channel KCNH2 (Homo sapiens), Q12809 | U2OS, BacMam KCNH2, thallium flux FluxOr; stronger effect = lower value | activity change, % at 1.84 µM | 0.37% of 340,000 active;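 active = maximum activity change below -70%; inconclusive = maximum activity change between -70% and -50%; inactive = maximum activity change above -50%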; note: % is set by controls: 0 for no effect and ±100 for the full control effect
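U2OS cells were transduced with wild-type KCNH2 virus (2.03 x 10^8 / mL) for 4 h at room temperature, then cultured overnight at 37 C. Thallium flux was read with FluxOr dye. Rate constants were normalized to DMSO controls.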
PLK1 PBD block – qHTS for Inhibitors of PLK1-PDB (polo-like kinase 1 - polo-box domain): Primary Screen; Serine/threonine-protein kinase PLK1 (Homo sapiens), P53350; Plk1 PBD binding of FITC phosphopeptide, fluorescence polarization; Potency, µM, without a hit: max response, negative = inhibition, actives largely listed as inhibitors; 2.8% of 360,000 active; AID 720504, 2013; note: potency is the fitted concentration of half-maximal effect; series mostly up to about 57 µM; % is set by controls: 0 for no effect and ±100 for the full control effect; nearly all actives have a fitted effect of over 65% in size
CBFb RUNX1 block – qHTS Assay for Compounds Blocking the Interaction Between CBF-beta and RUNX1 for the Treatment of Acute Myeloid Leukemia; Runt-related transcription factor 1 (Homo sapiens) + Core-binding factor subunit beta …; Potency, µM (series often up to 59.8 µM), for inactives: top-dose activity, negative = inhibition, hits mostly inhibitors; AlphaScreen CBFb-His/RUNX1-biotin binding, biochemical; 230,000 tested, under 10 active; note: % of control where 0% means no effect
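Bead-based AlphaScreen assay; binding partners His-tagged CBF-beta and biotinylated RUNX1 at 30 nM each. Compound exposure 15 min after a 20-min protein preincubation; bead step 90 min; all steps at room temperature.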
MBNL1-CUG inh – qHTS Assay for Inhibitors of MBNL1-poly(CUG) RNA binding. Potency, µM (highest dose often 57.5 µM), for inactives: top-dose activity change, negative = inhibition, most hits filed as inhibitors. Muscleblind-like protein 1 (Homo sapiens), Q9NR56. 0.036% of 280,000 active. TR-FRET MBNL1-His/biotin-(CUG)12 binding, 665/545 ratio; active = well fitted inhibition curve with a large enough effect in the signal ratio, with a control signal flat, not every such curve was filed as active; inconclusive = small, poorly fitted or top-dose-only effect, or effect the other way, or a change in a side signal; inactive = no such curve, though single readings can be large or run the other way; the % refers to the signal ratio; note: potency is the fitted concentration of half-maximal effect; % is set by controls: 0 for no effect and ±100 for the full control effect
Target sequence (Q9NR56 whole entry, looked up): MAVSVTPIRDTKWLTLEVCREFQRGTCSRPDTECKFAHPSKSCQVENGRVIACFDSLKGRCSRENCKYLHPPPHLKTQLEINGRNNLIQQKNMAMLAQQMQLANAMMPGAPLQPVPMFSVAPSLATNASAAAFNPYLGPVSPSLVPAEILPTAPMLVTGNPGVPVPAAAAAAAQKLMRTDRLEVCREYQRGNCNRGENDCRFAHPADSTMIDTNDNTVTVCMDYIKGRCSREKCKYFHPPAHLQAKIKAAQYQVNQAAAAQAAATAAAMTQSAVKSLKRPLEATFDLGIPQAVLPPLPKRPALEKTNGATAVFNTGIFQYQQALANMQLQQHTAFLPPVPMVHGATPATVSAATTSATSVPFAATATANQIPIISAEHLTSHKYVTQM
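Compound titration spanned 92 nM–58 uM against the MBNL1-His/biotin-(CUG)12 complex. After 60 min at room temperature with 5 nM streptavidin-XL665 and 0.055 ng/ul terbium anti-His, ratiometric 665/545 nm emission (Ex 340 nm) normalized to controls.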
VDR inh – Inhibitors of the vitamin D receptor (VDR): qHTS; Vitamin D3 receptor (Homo sapiens), P11473; VDR-SRC2-3 peptide fluorescence polarization, 2 h; Potency, µM, for the others: max response, negative = inhibition, usual class: inhibitors; 0.93% of 400,000 active; AID 504847, 2011; note: potency is the fitted concentration of half-maximal effect; % is set by controls: 0 for no effect and ±100 for the full control effect
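Measured by FP: displacement of SRC2-3 coactivator peptide from VDR by library compounds, following a two-hour ambient incubation.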
KCNH2 3.1 block – qHTS for Inhibitors of KCHN2 3.1: Mutant qHTS; Potassium voltage-gated channel subfamily H member 2, brain isoform KCNH2 3.1 (human); U2OS KCNH2 3.1, thallium flux FluxOr; stronger effect = lower value; activity change, % (tested at about 1.8 µM); 0.95% of 340,000 active; AID 720553, 2013;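 active = maximum activity change below -70%; inconclusive = maximum activity change from -70% to -50%; inactive = maximum activity change above -50%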;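 note: thallium influx rate constant from kinetic fluorescence after stimulation buffer; % is set by controls: 0 for no effect and ±100 for the full control effect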
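Thallium flux read-out: FluxOr dye with Red40 quencher in HBSS/HEPES, 45 min at RT. Rate constants from kinetic reads were normalized to positive and negative DMSO controls. Cells: U2OS virally expressing the 3.1 isoform.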
Starred values were filed as active, the others as inactive; ? = inconclusive; nt = no result given; [ ] = remark or other dose. Unless noted, calls come from the whole dose curve; as a rule, active = well fitted curve in the direction sought with a large enough effect; inconclusive = small, poorly fitted or top-dose-only effect, or another doubt; inactive = no such curve, though single readings can be large; an effect the other way counts as inactive or inconclusive.

SMILES | KCNH2 WT inh | PLK1 PBD block | CBFb RUNX1 block | MBNL1-CUG inh | VDR inh | KCNH2 3.1 block
COc1ccc(NC(=O)c2c(NC(=O)CCC(=O)O)sc(-c3ccccc3)c2C)cc1 | 0 | 24µM* | -1% | 14% | ? | -4
CC1=NN(c2cccc(C(=O)O)c2)C(=O)/C1=C\C=C\c1ccco1 | 2 | 8.4µM* | 1% | 9% | ? | 4
Cc1ccc(NC(=O)CN2C(=O)CSc3ccc(S(=O)(=O)N(C)C)cc32)c(C)c1 | nt | nt | nt | nt | 10% | nt
COc1ccc(N2CC(C(=O)Nc3nnc(C4CCCCC4)s3)CC2=O)cc1 (stereo unspecified) | -13 | 30µM* | nt | -2% | ? | -14
Clc1ccc(C2[C@H]3CN(CC4CCCCC4)[C@H](c4ccccc4)C34CC2(c2ccccc2)C4)cn1 (stereo partly specified) | 8 | -6% | 12% | 1% | -20% | -210*
OCCC1CN(CC(c2ccccc2)c2ccccc2)CCN1C1CCCC1 (stereo unspecified) | 2 | -11% | 5% | 13% | 7% | -75*
CCC(C)(C)n1nnnc1C(c1ccc2ncccc2c1)N1CCN(c2nc3ccccc3s2)CC1 (stereo unspecified) | 0 | 4% | -25% | -7% | 11% | -90*
CCOC(=O)c1ccc(CN(Cc2ccc(F)cc2)S(=O)(=O)c2cc(C(=O)Nc3ccccc3CC)ccc2F)cc1 | nt | nt | nt | nt | 4% | nt
COc1ccc([C@@H]2CC(=O)c3c(O)cc(O[C@@H]4O[C@H](CO)[C@@H](O)[C@H](O)[C@H]4OC4O[C@@H](C)[C@H](O)[C@@H](O)[C@H]4O)cc3O2)cc1O (stereo partly specified) | nt | nt | -15% | nt | 20% | nt
COC(=O)C1=C(C)N(c2cc(C)cc(C)c2)/C(=C/c2ccco2)C1=O | -2 | -15% | ? | nt | -6% | 4
O=C(NCCCN1CCCCC1)C1CCN(c2ncnc3c2nc2n3CCCCC2)CC1 | 1 | 27µM* | nt | -3% | ? | 21
O=C1CC(c2cccc(O)c2)c2cc3c(cc2N1)OCO3 (stereo unspecified) | nt | nt | nt | nt | 5% | nt
CCc1cccc(NC(=O)CCS(=O)(=O)c2ccc3nc(C)sc3c2)c1 | nt | nt | nt | nt | 3% | nt
O=C(CCS(=O)(=O)c1ccc2c(c1)NC(=O)CO2)NCc1ccccc1 | -12 | -10% | nt | -4% | -6% | -38
CCOc1ccc(NC(=O)CN2CCN(CC(=O)Nc3ccc(F)cc3F)CC2)cc1 | nt | nt | nt | nt | 5% | nt
Cc1cc(O)c2c(c1O)C(=O)C(O)=C(O)C2=O | nt | nt | nt | nt | 8.9µM* | nt
O=C1C=CC2=C3c4cc(O)c(O)cc4C[C@]3(O)COC2=C1 | nt | nt | ? | nt | 11µM* | nt
Cc1c(C(=O)N2CCC(C)CC2)c(S(=O)(=O)N2CCN(c3ccc(Cl)cc3)CC2)c(C)n1C | nt | nt | nt | nt | -6% | nt
COc1ccc2[nH]c3c(=O)n(CCCC(=O)NC4CCCCC4C)c(=S)[nH]c3c2c1 (stereo unspecified) | 5 | 30µM* | nt | -5% | -3% | 22
Clc1ccc(-c2csc(-c3nc(-c4ccc(Br)s4)cs3)n2)cc1 | nt | nt | nt | nt | -11% | nt
C[C@H]1Cc2c(-c3ccccc3)nc3c(c2CO1)CN(S(=O)(=O)c1ccc(C#N)cc1)CC3 | nt | nt | 4%[13.1 µM] | nt | nt | nt
CCC(C)NC(=O)c1ccccc1NC(=O)C1COc2ccccc2O1 (stereo unspecified) | nt | -1% | 0% | ? | -1% | -10
COc1cc(/C=C2/C(=O)N(c3ccc(C(=O)O)cc3)N=C2C)cc(OC)c1O | -2 | 40% | nt | ? | -1% | 24
COc1ccc(Cl)cc1NC(=O)CSc1nc(-c2ccccc2)c2ccccc2n1 | nt | nt | nt | nt | 8% | nt

From PubChem
